CTSL1 counter: Fasciola hepatica cathepsin L1 inhibitors, primary screen, counter-screen for PFM18AAP inhibitor project, biochemical, QFRET, fluorogenic peptide substrate; recombinant F. hepatica cathepsin L1, Z-Leu-Arg-MCA fluorescence; inhibition, % at 5.96 µM; actives 0.49% (n = 300,000);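 active = inhibition above the mean of all tested compounds plus 3 SD, set per screening campaign, cut at about 17% in these data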
HDAC3 inhib: HDAC3 deacetylase inhibitors, primary screen, biochemical, fluorescence, cell-free homogeneous; Histone deacetylase 3 (Homo sapiens), O15379; recombinant HDAC3, fluorogenic peptide/trypsin coupled; inhibition, % at 8.3 µM; actives 0.15% (n = 320,000); AID 2718, 2010; in the data active = inhibition above about 26%, passing the limit was not always enough
LANA-H2B inh: blockers of LANA interaction with H2A/H2B – biochemical, FP readout, HTS, primary screen; actives 0.6% (n = 320,000); inhibition, % (no concentration beside the values); Protein LANA1 (Human herpesvirus 8 type P (isolate GK18)), Q9QR71; cell-free LANA-H2A/H2B peptide, fluorescence polarization; in the data active = inhibition mostly above about 10%, no sharp cut-off; inactive = mostly below about 6.7%
m5-HT2A agonist: mouse Htr2a agonists via beta-arrestin recruitment, primary screen, cell-based, luminescence. 5-hydroxytryptamine receptor 2A (Mus musculus), P35363. CHO-K1 mHTR2A beta-arrestin complementation; percent of 30 µM serotonin response. activation, % at 7.6 µM. actives 0.66% (n = 360,000). AID 624169, 2012;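 active = activation above a run cutoff, the mean activation of all tested compounds plus 3 SD, cut at about 14% in these data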
Target sequence (P35363 whole entry, looked up): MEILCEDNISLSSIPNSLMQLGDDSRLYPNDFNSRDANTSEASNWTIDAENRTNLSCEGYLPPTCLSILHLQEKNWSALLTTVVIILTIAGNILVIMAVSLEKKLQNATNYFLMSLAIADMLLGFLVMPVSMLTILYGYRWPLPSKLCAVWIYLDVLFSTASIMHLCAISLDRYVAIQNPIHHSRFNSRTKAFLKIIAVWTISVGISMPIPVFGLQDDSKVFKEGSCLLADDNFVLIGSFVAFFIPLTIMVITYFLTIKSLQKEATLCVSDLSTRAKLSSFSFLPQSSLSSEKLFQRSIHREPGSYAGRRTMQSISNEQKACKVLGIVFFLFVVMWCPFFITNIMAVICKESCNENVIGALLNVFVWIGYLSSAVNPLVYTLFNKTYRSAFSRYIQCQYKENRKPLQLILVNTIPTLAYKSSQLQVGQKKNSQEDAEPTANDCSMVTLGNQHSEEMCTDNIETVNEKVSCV
Hits are given with their value; i = inactive; nt = no result shown; + = active, no number. Rows were chosen to be rich in hits. Some 1.7% of all compounds tested hit in one or more screens of this group.

SMILES	CTSL1 counter	HDAC3 inhib	LANA-H2B inh	m5-HT2A agonist
CCN(CC(=O)Nc1ccccc1C(F)(F)F)C(=O)c1cc(S(=O)(=O)N2CCCCCC2)ccc1OC	i	i	i	i
COCC(=O)N1CCC(Oc2ccc(C(=O)N3C[C@@H]4CCC[C@H]3C4)cc2)CC1	nt	nt	nt	i
Cc1[nH]nc(SCC(=O)NCCc2ccccc2)c1[N+](=O)[O-]	i	i	12	i
COc1cc(/C=N/Nc2cccc(C)c2)ccc1OC(=O)c1ccco1	i	i	i	i
CCN(CC)CCNC(=O)c1cn(CC)c2ccc(S(=O)(=O)N3CCOCC3)cc2c1=O	i	i	8.5	i
O=C(CCSCc1ccc(Cl)cc1)NCc1cccnc1	i	i	+	i
Cn1c2ccccc2c2cc(C(=O)NNC(=O)CCl)sc21	94	i	i	i
CN1CCN(C2=Nc3ccccc3Oc3ccc(Cl)cc32)CC1	i	i	14	i
O=[N+]([O-])c1cccc(NC(=S)N2CCCC2)c1	nt	i	i	i
O=[N+]([O-])c1cccc(S(=O)(=O)N2CCN(c3ccccn3)CC2)c1	i	i	i	i
Cc1nn(C)c(C(=O)NNC(=O)Nc2cccc(C(F)(F)F)c2)c1Cl	i	i	i	i
O=S(=O)(Nc1cccc(-n2cnnn2)c1)c1cccc(Cl)c1	i	i	i	i
O=C(NC1(O)C(=O)c2ccccc2C1=O)c1c(Cl)cccc1Cl	54	i	i	i
CC(=O)N1c2ccc(S(=O)(=O)N3CCCCC3)cc2CC1C(=O)Nc1ccc(C)cc1 (configuration not stated)	i	i	i	i
COc1ccc(N=Cc2nc(-c3ccccc3)oc2OC(=O)c2ccccc2)cc1	22	i	i	i
O=S(=O)(c1ccc(F)cc1)N(CCO)CC(O)Cn1c2ccccc2c2ccccc21 (configuration not stated)	i	i	i	i
O=C(O)c1ccc(CSc2nnc(-c3ccccc3Br)o2)cc1	i	i	i	16
CCNc1ccccc(-c2ccc3ccccc3n2)c1=O	i	i	i	i
CCOc1ccccc1N1CCN(Cc2ccco2)CC1	i	i	i	i
C(=C\c1ccccc1)/CN1CCN(C(CCc2ccccc2)c2nnnn2-c2ccc3c(c2)OCCO3)CC1 (configuration not stated)	nt	nt	nt	i
CC(=O)N1N=C(c2cccs2)CC1c1ccc(C)o1 (configuration not stated)	i	i	36	i
OC(C#CCN1CCCC1)(c1ccccc1)c1cccnc1 (configuration not stated)	i	i	27	i
Cc1ccc(NC(=O)CN2C(=O)NC3(CCCCC3C)C2=O)cc1S(=O)(=O)N1CCCCC1 (configuration not stated)	i	i	55	i
O=C(CN1CCN(c2cccc(Cl)c2)CC1)NC1CCCc2ccccc21 (configuration not stated)	i	i	20	i
Oc1cccc(Nc2ccccc2)c1	nt	i	i	i
SMILES	CTSL1 counter	HDAC3 inhib	LANA-H2B inh	m5-HT2A agonist
CC1CCN(CCNC(=O)C2CCCN(S(=O)(=O)c3cccc4nonc34)C2)CC1 (configuration not stated)	24	i	i	i
Cn1nc([N+](=O)[O-])nc1Oc1ccccc1C(=O)N1CCOCC1	i	i	+	i
Cn1cccc1C(=O)NCc1ccccn1	nt	nt	nt	i
O=C(Nc1cccc(NC(=O)c2cc([N+](=O)[O-])ccc2Cl)n1)c1cc([N+](=O)[O-])ccc1Cl	i	i	i	21
CCn1c(Cc2ccccc2)nnc1SCC(=O)Nc1ccc(N2CCOCC2)c(Cl)c1	i	i	i	i
COc1ccccc1OCCNC(=O)c1ccc2c(c1)CCC2	i	i	i	i
CN(C)c1ccc(N=Cc2nc(-c3ccccc3)oc2OC(=O)c2cccc(Br)c2)cc1	24	i	i	i
COc1ccc(O)c(C(=O)c2cnn(C(=O)c3cccc(N(C)C)c3)c2)c1	nt	30.0	i	i
COc1ccc(NC(=O)c2cc(F)cc(F)c2)cc1S(=O)(=O)N1CCCCC1	nt	i	18	i
OC(C#CCN1CCCCCC1)(c1ccccc1)c1cccnc1 (configuration not stated)	i	i	15	i
CC(=O)c1cccc(OC(=O)C2=CC=CN3CCS(=O)(=O)N=C23)c1	nt	i	47	i
O=C(COC(=O)CNS(=O)(=O)c1ccc(Cl)cc1)NC1CCCCC1	nt	nt	nt	i
Cc1ccc(NC(=O)COC(=O)CNC(=O)C2CCCCC2)c(Br)c1	47.0	i	i	i
O=C(NC1(O)C(=O)c2ccccc2C1=O)c1ccccc1	64	i	i	i
Cc1cc([N+](=O)[O-])cc2c1NC(=O)C2(O)N1CCOCC1 (configuration not stated)	i	i	58	i
CC(OC(=O)c1cc(S(=O)(=O)N2CCOCC2)ccc1F)C(=O)NC1CCCC1 (configuration not stated)	nt	i	25	i
CCN(CC)C(=O)CSc1nc2ncccc2[nH]1	18.6	i	i	i
CN(C)c1ccc2nc3c(=O)[nH]c(=O)nc-3n(CC(O)C(O)C(O)CO)c2c1 (configuration not stated)	i	nt	30	i
Cc1ccn2c(=O)c(C(=O)NCCCN3CCCC3=O)c(O)nc2c1	50.0	i	i	i
Cc1ccc(C(=O)NCC(=O)OC2CCCCC2=O)cc1C (configuration not stated)	nt	i	i	i
Cc1ccc(O)c(NC(=O)c2ccc3c(c2)C(=O)N(Cc2ccco2)C3=O)c1	i	i	i	i
COc1ccc(N2CCN(C(=O)c3ccc4c(c3)CC(c3ccccc3)OC4=O)CC2)cc1 (configuration not stated)	nt	nt	nt	i
CCn1c(SCc2ccccc2F)nnc1-c1ccncc1	i	i	i	i
CCCc1nnc(SCC(=O)Nc2ccccc2Cl)n1CC1CCCO1 (configuration not stated)	i	i	i	i
COC(=O)c1ccc(NC(=O)COc2ccc([N+](=O)[O-])cc2)cc1	i	i	20	i
SMILES	CTSL1 counter	HDAC3 inhib	LANA-H2B inh	m5-HT2A agonist
CN1C(=O)C(O)(CC(=O)/C=C/C=C/c2ccccc2)c2ccccc21 (configuration not stated)	32	i	i	i
C=CCSc1nc2sc(C)c(C)c2c(=O)n1CC=C	i	i	i	i
CCOc1ccc(NCc2cccn2-c2nnc(N3CCC(C(=O)NCCCN4CC(C)CC(C)C4)CC3)s2)cc1 (configuration not stated)	i	i	i	i
CCCc1cc(CN(C)C(=O)CC2C(=O)NCCN2Cc2ccccc2C)[nH]n1 (configuration not stated)	i	nt	i	i
Cc1ccc(C(=O)O/N=C(\c2ccccc2)c2ccncc2)cc1	i	36	i	i
CC/C=C\C/C=C\C/C=C\CCCCCCCC(=O)O	26	i	i	i
CN1CCN(c2nc(-c3ccccc3)c3cc(Cl)ccc3n2)CC1	i	i	i	i
O=C(COc1coc(CN2CCc3ccccc32)cc1=O)N1CCCCC1	21.5	i	i	i
Cc1cccnc1NC(=O)c1ccc(Cl)c(S(=O)(=O)N2CCCCCC2)c1	i	i	i	i

Screening data: PubChem BioAssay, several laboratories
